According to PubChem BioAssay AID889 (National Center for Advancing Translational Sciences (NCATS), 2007):
Hit rate of the full screen: of about 75,000 compounds, about 15 (0.02%) were called active. About 3% were inconclusive and are not listed. Calls come from the whole dose curve; as a rule, active = well fitted inhibition curve with a large enough effect in the main read-out, with a control signal flat (not every such curve was filed as active); inconclusive = small, poorly fitted or top-dose-only effect, or a change in a side signal; inactive = flat fitted curve, though single readings scatter. The entries come from a sample that favours actives as a whole. Square brackets hold non-standard residues; d marks the D form. Side chains are listed from the residue outwards. Peptide text beside a SMILES is read from it. * marks the point of attachment. X1 = CCC(C)C(N)C1=NC(C(=O)*)CS1; Orn = NCCC[CH](N)C(=O)O

What follows are molecules tested against Caspase-7 (Homo sapiens) (UniProt P55210) (assay: qHTS Assay for Allosteric/Competitive Inhibitors of Caspase-7). Conditions: recombinant caspase-7, Ac-DEVD-AFC fluorescence rate; series mostly up to 57.5 µM.
Description: NIH Molecular Libraries Screening Centers Network [MLSCN]
NIH Chemical Genomics Center [NCGC]
PI Name: Dr. James Wells,
Dr. Enrique Perez-Paya, Dr.Janice Williams, Dr. Dennis Wolan, a person
The caspases (Cysteine Aspartyl Protease) comprise a related family of 14 dimeric proteases that are critical mediators of apoptosis (programmed cell death) and inflammation. The caspases represent an important class of drug targets for stroke, ischemia, cancer and inflammatory diseases. […] One goal of this project was to identify compounds that act as allosteric inhibitors via stabilizing the procaspase form of the enzyme. Previous work in Well's laboratory has shown that such allosteric inhibitors can be identified and these act by binding at the dimer interface of enzyme (Hardy, Lam et al., 2004).
The biochemical assay was configured using purified caspase 7 at a high enzyme concentration to promote formation of the homodimers and thus facilitate the identification of allosteric inhibitors. The overall goal was to identify reversible inhibitors with better drug-like properties than the currently available set of aspartyl-containing peptidomimetics that covalently bind the active site. Caspase 7 was assayed using the profluorescent substrate Ac-DEVD-AFC. After initiation of the assay with substrate the plates were rapidly read using an automated robotic system (Kalypsys, Inc.) to maintain consistent timing. A kinetic mode of detection was used where the initial rate was collected (estimated final product formation was ~10%). Compounds were screened as a concentration-titration series that ranged from 57 uM to 0.7 nM. Below is the protocol used for caspase 7.
NCGC Assay Protocol Summary:
Caspase 7 was prepared in buffer (50 mM HEPES pH 7.5, 50 mM KCl, 200 mM NaCl, 10 mM DTT, 0.1% CHAPS) at a concentration of 66.6 nM and 3 uL was dispensed to all wells using black solid Kalypsys 1536-well plates. 20 nL of DMSO containing compounds was added using a pin-tool (Kalypsys Inc.) to columns 5-48. Then 20 nL of DMSO solution from a control plate was added to columns 1-4. Controls were: Column 1, 16 point titration with each concentration in duplicate (1:1 dilutions in DMSO; final starting concentration was 57 uM) of the caspase 7 inhibitor Ac-DEVD-CHO (Alexis Biochemicals); Column 2, a 16 point titration with each concentration in duplicate of the free AFC fluorophore prepared in DMSO (Alexis Biochemicals), final starting was 40 uM; Column 3 neutral (DMSO only) control; Column 4: DMSO alone, to serve as a negative control (no substrate was added). Then 1 uL of 20 uM the substrate Ac-DEVD-AFC (Alexis Biochemicals) prepared in the same buffer was dispensed to all wells except columns 2 and 4 and the plates were immediately transferred (< 1 min) to the Viewlux. The plates were then exposed using 405 nm excitation/520 nm emission filters for 4 sec and read at 20 sec intervals for 3 min. Final enzyme concentration was 50 nM and the final substrate concentration was 5 uM.
Concentration-response curves were fitted to the data calculated from slope of the linear regression of fluorescent intensity versus time (the rate). The concentration-effect curves were then classified based on curve quality (r2), response magnitude and degree of measured activity. […] Inconclusive compounds had appreciable concentration-dependent effects on both the measured rate and the interpolated basal fluorescence intensity at the start of the reaction but where the basal fluorescent intensity was marginal (e.g. < 10-fold). Inconclusive compounds also encompass highly fluorescent compounds (>100-fold increases in fluorescent intensities values relative to controls) where artificial concentration-dependent decreases in the rate occurred at high compound concentrations due to fluorescent interferences.
Keywords: Caspase 7, proteases, profluorescent, MLSMR, MLSCN, NIH Roadmap, qHTS, NCGC
Potency is the fitted concentration of half-maximal effect.
Throughout, for Activity change, negative = inhibition: % of control where 0% means no effect.

Caspase-7 (Homo sapiens), sequence (P55210 24-198 limits assumed): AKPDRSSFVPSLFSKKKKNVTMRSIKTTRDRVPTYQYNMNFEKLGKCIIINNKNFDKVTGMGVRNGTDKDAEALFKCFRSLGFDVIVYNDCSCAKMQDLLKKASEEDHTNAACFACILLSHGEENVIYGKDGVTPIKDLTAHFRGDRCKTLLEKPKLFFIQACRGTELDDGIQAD
Caspase-7 (Homo sapiens), sequence (P55210 207-303 limits assumed): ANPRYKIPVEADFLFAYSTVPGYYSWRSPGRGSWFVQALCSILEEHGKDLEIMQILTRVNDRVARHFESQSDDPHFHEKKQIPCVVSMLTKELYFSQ

Activity change, negative = inhibition, inactive:
COc1ccc(S(=O)(=O)N2CCCC2)c(C)c1C
COc1cc(OC)c2c(c1Cl)OC1(C2=O)C(O)=CC(=O)CC1C (centres undefined)
CC(C)C(=O)N1CCN(CCN=CC2=C(O)CC(c3ccco3)CC2=O)CC1 (centres undefined)
CN(CCOc1ccc(CC2SC(=O)NC2=O)cc1)c1ccccn1 (centres undefined)
COc1cccc(OCC(O)CN2CCN(CCO)CC2)c1 (centres undefined)
CC1(C)OC2CC3C4CCC5=CC(=O)CCC5(C)C4(F)C(O)CC3(C)[C@]2(C(=O)CCl)O1 (some centres undefined)
COc1ccccc1N1CCN(C[C@@H]2CN3C(=O)N(C)c4ccccc4C3=N2)CC1
CC(C)CN1CCc2nc(-c3ccccc3)c3c(c2C1)COC(C)C3 (centres undefined) -0.41% [at 11.5 µM]
Cc1cccc(-n2c(O)c(C=Nc3ccccc3N)c(=O)[nH]c2=O)c1
Cc1cc(C)c(C)c(S(=O)(=O)Nc2ccc(O)cc2)c1C
COc1ccc(CCN=C2SCC(=O)N2C)cc1OC
C[C@H]1CC[C@H](C(=O)O)N[C@@H]1c1ccc(C#Cc2ccccc2)cc1 1.78% [at 11.5 µM]
COc1ccc(N2C(=O)CN=C2Nc2cccc(C)c2C)cc1OC
CN(C)CCSS(=O)(=O)O -1.05% [at 11.5 µM]
O=C(c1cccnc1NCc1ccccc1)N1CCOCC1
Cc1ccc2nc(S(=O)(=O)O)[nH]c2c1
Cc1cccn2c(=O)c3cc(C(=O)NCc4ccccn4)n(C)c3nc12
Cc1ccc(N(CC(O)CN2CCCC2)S(=O)(=O)c2ccccc2)cc1 (centres undefined)
COC(=O)[C@@H]1C[C@@]2(O)[C@H](O)[C@H](O)[C@H](O)C[C@H]2N1Cc1ccc(C(C)(C)C)cc1
O=C(Nc1cccc(Cl)c1)OCc1ccccn1
COc1ccc(-c2nc3cnc(OC)nc3n(Cc3ccc(F)cc3)c2=O)cc1
Cc1cccc2c3c(ccc12)C1=C(C(=O)C3=O)C(C)CO1 (centres undefined)
COc1ccc(C2CC(=O)c3c(O)cc(OC4OC(COC5OC(C)C(O)C(O)C5O)C(O)C(O)C4O)cc3O2)cc1O (centres undefined)
COC(=O)[C@@H]1C[C@@]2(O)[C@H](O)[C@H](O)[C@H](O)C[C@H]2N1Cc1ccc(C)s1
CN1CC(=O)N=C1N
CCC1=C(OC(=O)N(CC)CC)N2C(=O)OC(=NCCc3c[nH]c4ccccc34)[C@]2(C)[C@H]2C1=CC[C@H]1C(=O)N(CC)C(=O)[C@H]12
COC(=O)C1=C(N)Oc2cc(C)oc(=O)c2C1c1cccnc1 (centres undefined)
COC(=O)[C@@H]1C[C@H]2CC[C@H](O)C[C@H]2N1Cc1ccc(N2CCN(C)CC2)cc1
c1ccc2cc3[nH]c(CN4CCCCC4)nc3cc2c1
CC(=O)OCC(=O)C1CCC2C3CCC4=CC(=O)CC[C@@]4(C)C3CC[C@]12C (some centres undefined)
O=C(Oc1cc(OC(=O)c2ccccc2)c2c(c1)OC(c1ccc(OC(=O)c3ccccc3)c(OC(=O)c3ccccc3)c1)[C@@H](OC(=O)c1ccccc1)C2)c1ccccc1 (some centres undefined)
O=C1CSC(c2cccc(F)c2)N1c1ccccc1F (centres undefined)
COc1ccc(S(=O)(=O)N(C)CC(=O)Nc2ccc3c(c2)OCCO3)cc1OC
CNc1ncnc2ccc(-c3cccc(NS(C)(=O)=O)c3)cc12
COc1ccc(S(=O)(=O)Nc2c(C)n(C)n(-c3ccccc3)c2=O)cc1
C=C1C(=O)C23C(O)C1CCC2[C@]12COC3(O)C(O)C1C(C)(C)CC[C@H]2O (some centres undefined)
O=C(O)CC(C(=O)O)C(CC(=O)O)C(=O)O (centres undefined)
CN1CCC(CNC(=O)c2ccc(-n3c(=O)c(=O)[nH]c4ccccc43)cc2)CC1
C=CC(=O)c1ccc2ccccc2c1
CCNC(=O)CCc1nc(-c2ccc(C(C)(C)C)cc2)no1
CC1(C)OC2CC(=O)OC[C@@]23C1CC(=O)[C@]1(C)C3CC[C@@]2(C)C(c3ccoc3)OC(=O)C3O[C@@]321 (some centres undefined)
CCOC(=O)C1CCCN(C(=O)c2ccc(CS(=O)(=O)c3ccc(Br)cc3)o2)C1 (centres undefined)
CN1CCCC1CCO[C@@](C)(c1ccccc1)c1ccc(Cl)cc1 (some centres undefined)
Nc1nc2nc(Cl)[nH]c2c(=O)[nH]1
Cc1oc(C)c(C(=O)NCCCC(=O)O)c1C(=O)NCCCC(=O)O
CC(C)=CCC/C(C)=C/CO/N=C1/C[C@@H](O)[C@@H](O)[C@@H]2[C@@H]3C(=O)N(C(C)(C)C)C(=O)[C@H]3CC[C@H]12 0.517% [at 11.5 µM]
CCOc1cc(C(=S)N2CCOCC2)ccc1O
COc1ccc(-c2cc(C(=O)NC(C(=O)O)C(C)C)c(C)o2)cc1OC (centres undefined)
CC(=O)Oc1c2c(c3c(c1CC=C(C)C)O[C@@]14C(=CC5CC1C(C)(C)OC4(C/C=C(\C)C(=O)O)C5=O)C3=O)OC(C)(CCC=C(C)C)C=C2 (some centres undefined)
CC(C)=CCC/C(C)=C/CC/C(C)=C/CC/C(C)=C/CO
O=C(c1cccs1)N1CCN(Cc2ccc3c(c2)OCO3)CC1
O=C(C1=C(O)C(=O)N(Cc2ccccc2)C1c1cccnc1)c1ccco1 (centres undefined)
O=C(O)C(O)[C@@](O)(Cc1ccc(O)cc1)C(=O)O (some centres undefined)
CCC(C)C(N)C1=NC(C(=O)NC(CC(C)C)C(=O)NC(CCC(=O)O)C(=O)NC(C(=O)NCCCCC2NC(=O)C(CC(N)=O)NC(=O)C(CC(=O)O)NC(=O)C(Cc3cnc[nH]3)NC(=O)C(Cc3ccccc3)NC(=O)C(C(C)CC)NC(=O)C(CCCN)NC2=O)C(C)CC)CS1 (stereo not drawn) (cyclo(DNK([Ile-Glu-Leu-X1])[Orn]IFH); configuration not given here)
CN(C)/C=N/c1cc(=O)n(C)c(=O)n1CC1CC1
N#CCCN1CCN(S(=O)(=O)c2ccc(S(=O)(=O)N3CCCC3)cc2)CC1
COC1[C@H](OC(N)=O)C(O)[C@H](Oc2ccc3c(O)c(NC(=O)c4ccc(O)c(CC=C(C)C)c4)c(=O)oc3c2C)OC1(C)C (some centres undefined)
CCCN1[C@H](C(=O)OC)C[C@@]2(O)[C@@H](O)[C@@H](O)[C@@H](O)C[C@@H]12
Cc1cccc(-c2cc(=O)c3cc(C)ccc3o2)c1
CC(C)(C)c1ccc(NC(=O)NCc2ccco2)cc1
Nc1ncnc2c1ncn2C1CC(O)C(CO)O1 (centres undefined)
Oc1ccc(O)c2c(O)cccc12
CC1CC[C@@]23CCC4(C)[C@@]5(C)CCC6C(C)(C)C(O)CC[C@@]6(C)C5C=C[C@@]4(OC2=O)C3C1C (some centres undefined)
COc1ccc(OCc2cccc(C(=O)N3CCCC3)c2)cc1
Cn1c(=O)cc(SCC(=O)N2CCN(C(=O)c3ccco3)CC2)c2ccccc21
C=C[C@](C)(O)CCC1C(=C)CCC2[C@@](C)(CO)CCC[C@@]12C (some centres undefined)
CCN(c1ccccc1)S(=O)(=O)c1cccc(C(=O)O)c1
COc1ccc(OC)c2[nH]c(=O)c(CCNC(=O)C(C)(C)C)cc12
COc1c2c(cc3occ(-c4ccc5c(c4)OCO5)c(=O)c13)OC(C)(C)C=C2
C=C(C)C1CC=C(CO)CC1 (centres undefined)
CCOc1cc(S(=O)(=O)NC2CC(C)(C)NC(C)(C)C2)ccc1F
COc1ccc(C2C(C(=O)N3CCN(c4ccc(OC)cc4)CC3)c3ccccc3C(=O)N2C)cc1 (centres undefined)
CC(=O)c1c(C)n(-c2ccc(N(C)C)cc2)c2ccc(OCC(N)=O)cc12
CC(C)N(CCNC(=O)c1ccc(-n2c(=O)c(=O)[nH]c3ccccc32)cc1)C(C)C
CC(=O)N(CN1C(=O)C2CC=CCC2C1=O)c1cccc(Cl)c1 (centres undefined)
Cc1c(S(=O)(=O)O)oc2c1C(=O)C(=O)c1c-2ccc2c1CCCC2(C)C
CO[C@H]1COC(=O)CCC[C@@H](C)[C@H](OC)COC(=O)[C@@H](C)NC(=O)C/C=C\[C@@H]1C 0.707% [at 11.5 µM]
CC1CCc2c(sc(NC(=O)c3ccc(Cn4cc(Br)cn4)o3)c2C(N)=O)C1 (centres undefined)
FC(F)(F)c1ccc(CN2C[C@@H]3C(c4ccccc4)C4(c5ccccc5)CC3(C4)[C@H]2c2ccccc2)cc1 (some centres undefined)
COc1ccc(N2C(=O)C3CCCN3C2c2cc(OC)c(OC)cc2OC)cc1 (centres undefined)
Clc1ccc(C=NC23CN4CN(CN(C4)C2)C3)cc1
CCC(Oc1ccccc1)C(=O)NCc1cccnc1 (centres undefined)
CC(=O)OC(C(=O)NC1CCCCC1)c1ccccc1 (centres undefined)
O=C(CSc1nc2ccccc2o1)N1CCN(c2ccccc2)CC1
C[C@@H]1O[C@@H](OC[C@H]2O[C@@H](Oc3c(-c4cccc(O)c4O)oc4cc(O)cc(O)c4c3=O)[C@H](O)[C@@H](O)[C@@H]2O)[C@H](O)[C@H](O)[C@H]1O
COc1cccc(OC)c1C(=O)Nc1nnc(C(C)C)s1
C/C=C(/C)C(=O)OC1Cc2c(ccc3ccc(=O)oc23)OC1(C)C (centres undefined)
CC(C)[C@H]1CC[C@@H](C)C[C@H]1O
COc1cccc(N2CCN(C(=O)C3CCCN(S(=O)(=O)c4cnc[nH]4)C3)CC2)c1 (centres undefined)
CCOC(=O)N1CCN(C(=O)CNC(=O)Cc2ccc(Cl)cc2)CC1
COC1C[C@@H](O[C@@H]2C(C)C(=O)OC(C)C(C)C(O)C(C)C(=O)[C@@]3(CO3)CC(C)C(OC3OC(C)CC(N(C)C)C3O)C2C)OC(C)[C@@H]1O (some centres undefined)
COc1ccc(CC(=O)Nc2nc3n(n2)C(c2ccccc2)CC(=O)N3)cc1OC (centres undefined)
COC(=O)[C@@H]1C[C@@]2(O)[C@H](O)[C@H](O)[C@H](O)C[C@H]2N1CC1CCCCC1
Cn1cccc1Cc1nnc(SCC(=O)NCc2ccc3c(c2)OCO3)n1CCc1ccccc1
CCC(C)(C)n1nnnc1C(c1cccs1)N1CCN(Cc2ccccc2)CC1 (centres undefined)
O=C(Nc1nsc(-c2ccccc2)n1)c1ccncc1
CCCCCCCCCc1ccc(OCCOCCOCCOCCOCCOCCOCCOCCOCCO)cc1

Potency, active:
O=C(NCc1ccccn1)c1ccc2nc(-c3ccco3)c(-c3ccco3)nc2c1 25.1 µM
O=C(O)c1c(Br)c(Br)c(Br)c(Br)c1C1c2ccc(O)cc2Oc2cc(O)ccc21 3.98 µM
